The panel holds about 83,000 compounds, 20% with a hit somewhere; the sample as a whole holds those more often.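 96-well plates, one dose, 48 hours. Percent growth reported; active if below 10.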 Calls of active or inactive are those of the source.
Legend:
Assay in all cases: NCI-60 one-dose screen, 48 h (100 = growth as untreated, 0 = no growth, -100 = all killed)
Settings in all cases: 10 µM unless noted
SR leukemia = system: SR leukemia
RPMI-8226 leukemia = system: RPMI-8226 leukemia
OVCAR-8 ovarian = system: OVCAR-8 ovarian
OVCAR-5 ovarian = system: OVCAR-5 ovarian
OVCAR-4 ovarian = system: OVCAR-4 ovarian
SK-OV-3 ovarian = system: SK-OV-3 ovarian
IGROV1 ovarian = system: IGROV1 ovarian
OVCAR-3 ovarian = system: OVCAR-3 ovarian
HS 578T breast = system: HS 578T breast
NCI/ADR-RES ovarian = system: NCI/ADR-RES ovarian

Measured: growth

Cn1cc(-c2csc(-c3cn(C)c4ccccc34)n2)c2cnccc21
inactive: OVCAR-8 ovarian 27.4% | OVCAR-5 ovarian 77.4% | OVCAR-4 ovarian 68.1% | SK-OV-3 ovarian 105% | IGROV1 ovarian 68.5% | OVCAR-3 ovarian 43.9% | HS 578T breast 97.5% | NCI/ADR-RES ovarian 41.8%
active: SR leukemia -0.518% | RPMI-8226 leukemia -18.6%

CCN(CCNc1ccc(C)c2sc3cc(Cl)ccc3c(=O)c12)CC(C)(C)O
inactive: SR leukemia 49.6% | RPMI-8226 leukemia 49.4% | OVCAR-8 ovarian 85.5% | OVCAR-5 ovarian 70.2% | OVCAR-4 ovarian 72.8% | SK-OV-3 ovarian 45.1% | IGROV1 ovarian 50.7% | OVCAR-3 ovarian 91.7% | HS 578T breast 79.3% | NCI/ADR-RES ovarian 74.6%

Cc1ccc2cnc(N)c(C#Cc3cc(C(=O)Nc4ccc(CN5CCN(C)CC5)c(C(F)(F)F)c4)cnc3C)c2c1
active: SR leukemia -36.1% | RPMI-8226 leukemia -40.6% | OVCAR-5 ovarian -59.1% | HS 578T breast -12.4%
inactive: OVCAR-8 ovarian 48.4% | OVCAR-4 ovarian 37.6% | SK-OV-3 ovarian 50.5% | IGROV1 ovarian 11% | OVCAR-3 ovarian 32.4% | NCI/ADR-RES ovarian 22.8%

Cc1sc2nc(NCCN)[nH]c(=O)c2c1C
inactive: SR leukemia 89.6% | RPMI-8226 leukemia 110% | OVCAR-8 ovarian 101% | OVCAR-5 ovarian 89.5% | OVCAR-4 ovarian 85.1% | SK-OV-3 ovarian 111% | IGROV1 ovarian 100% | OVCAR-3 ovarian 96.7% | HS 578T breast 88.7% | NCI/ADR-RES ovarian 94.8%

O=S(=O)(NCCNc1nccc(-c2c(-c3ccc(F)c(O)c3)nc3sccn23)n1)c1ccc(Cl)cc1
inactive: OVCAR-8 ovarian 22.3% | OVCAR-5 ovarian 93.1% | OVCAR-4 ovarian 32.5% | SK-OV-3 ovarian 39.3% | IGROV1 ovarian 30.3% | OVCAR-3 ovarian 45.4% | HS 578T breast 31.4% | NCI/ADR-RES ovarian 28.5%
active: SR leukemia 9.79% | RPMI-8226 leukemia -11.1%

CCOC(=O)c1[nH]cc2c1CCc1sc(Nc3ccccn3)nc1-2
inactive: SR leukemia 56.8% | RPMI-8226 leukemia 45% | OVCAR-8 ovarian 83.1% | OVCAR-5 ovarian 109% | OVCAR-4 ovarian 72.7% | SK-OV-3 ovarian 100% | IGROV1 ovarian 97.6% | OVCAR-3 ovarian 82.2% | HS 578T breast 95.6% | NCI/ADR-RES ovarian 72.5%

CCOC(=O)C/C(=N\Nc1cc(=O)[nH]c2ccc(C)cc12)C(=O)OCC
inactive: SR leukemia 46.4% | RPMI-8226 leukemia 91.3% | OVCAR-8 ovarian 101% | OVCAR-5 ovarian 104% | OVCAR-4 ovarian 106% | SK-OV-3 ovarian 126% | IGROV1 ovarian 98% | OVCAR-3 ovarian 101% | HS 578T breast 91.8% | NCI/ADR-RES ovarian 105%

CCN(CC)CCCNc1cc(OC)c(OC)c2cccnc12
inactive: SR leukemia 41.5% | RPMI-8226 leukemia 74.4% | OVCAR-8 ovarian 65.1% | OVCAR-5 ovarian 112% | SK-OV-3 ovarian 56.3% | IGROV1 ovarian 35.4% | OVCAR-3 ovarian 30.9% | HS 578T breast 74.3% | NCI/ADR-RES ovarian 76.6%
active: OVCAR-4 ovarian -10.1%

Cc1nc2sc(C(=O)Nc3cccc4ccccc34)c(N)c2cc1C(=O)c1ccccc1
inactive: RPMI-8226 leukemia 15.6% | OVCAR-8 ovarian 23.7% | OVCAR-5 ovarian 32.3% | OVCAR-4 ovarian 51.8% | SK-OV-3 ovarian 39.7% | IGROV1 ovarian 24.8% | HS 578T breast 11.9% | NCI/ADR-RES ovarian 12.9%
active: SR leukemia 7.17% | OVCAR-3 ovarian -26.4%

CCCCCCCCn1ccc2cc(NC(=O)CN=[N+]=[N-])ccc21
inactive: SR leukemia 100% | RPMI-8226 leukemia 99.2% | OVCAR-8 ovarian 96.9% | OVCAR-5 ovarian 98.2% | OVCAR-4 ovarian 103% | SK-OV-3 ovarian 111% | IGROV1 ovarian 87.2% | OVCAR-3 ovarian 96% | HS 578T breast 101% | NCI/ADR-RES ovarian 116%

COCCn1cc(-c2nc(-c3cc4cccnc4n3C)cs2)c2ccccc21
inactive: SR leukemia 10.1% | RPMI-8226 leukemia 55.7% | OVCAR-8 ovarian 39% | OVCAR-5 ovarian 49% | OVCAR-4 ovarian 25.1% | SK-OV-3 ovarian 58.7% | IGROV1 ovarian 43.7% | OVCAR-3 ovarian 31.5% | HS 578T breast 61.5% | NCI/ADR-RES ovarian 13.3%

Cc1cc(NCCCNc2ccnc3cc(Cl)ccc23)nc(Nc2ccc(C(=O)N3CCCCC3)cc2)n1
active: SR leukemia -31.8% | RPMI-8226 leukemia -11.1%
inactive: OVCAR-8 ovarian 25.4% | OVCAR-5 ovarian 71.6% | OVCAR-4 ovarian 39.5% | SK-OV-3 ovarian 96.8% | IGROV1 ovarian 46.3% | OVCAR-3 ovarian 18.8% | HS 578T breast 85.3% | NCI/ADR-RES ovarian 75.6%

COc1ccc(-c2cn(Cc3cc4ccccc4s3)nn2)cc1OCCN1CCCCC1
active: SR leukemia 1.37%
inactive: RPMI-8226 leukemia 28.5% | OVCAR-8 ovarian 83.2% | OVCAR-5 ovarian 80.5% | OVCAR-4 ovarian 68.2% | SK-OV-3 ovarian 93.1% | IGROV1 ovarian 80.8% | OVCAR-3 ovarian 74.6% | HS 578T breast 51.3% | NCI/ADR-RES ovarian 75.4%

CN1C(=O)/C(=C/c2ccc(C(=O)Nc3ncc(Cc4cc(Cl)ccc4Cl)s3)cc2)SC1=S
inactive: SR leukemia 63.9% | RPMI-8226 leukemia 57% | OVCAR-8 ovarian 80.8% | OVCAR-5 ovarian 70.7% | OVCAR-4 ovarian 57% | SK-OV-3 ovarian 71.1% | IGROV1 ovarian 56.9% | OVCAR-3 ovarian 80.1% | HS 578T breast 80.9% | NCI/ADR-RES ovarian 70.2%

CC1SC(c2ccccc2O)N(NC(=O)CCC(=O)c2nc3ncccc3[nH]2)C1=O (stereo not given)
inactive: SR leukemia 109% | RPMI-8226 leukemia 93.1% | OVCAR-8 ovarian 97% | OVCAR-5 ovarian 107% | OVCAR-4 ovarian 92.8% | SK-OV-3 ovarian 92.3% | IGROV1 ovarian 70.1% | OVCAR-3 ovarian 97% | HS 578T breast 90.2% | NCI/ADR-RES ovarian 89.6%

NS(=O)(=O)c1ccc(C(=O)NN2C(=O)c3ccccc3C2=O)cc1
inactive: SR leukemia 105% | RPMI-8226 leukemia 109% | OVCAR-8 ovarian 107% | OVCAR-5 ovarian 110% | OVCAR-4 ovarian 113% | SK-OV-3 ovarian 117% | IGROV1 ovarian 113% | OVCAR-3 ovarian 108% | HS 578T breast 102% | NCI/ADR-RES ovarian 112%

Cc1ccccc1N1CCN(C(=S)c2ccccc2)CC1
inactive: SR leukemia 104% | RPMI-8226 leukemia 115% | OVCAR-8 ovarian 96.4% | OVCAR-5 ovarian 93.4% | OVCAR-4 ovarian 90.6% | SK-OV-3 ovarian 98.1% | IGROV1 ovarian 57.2% | OVCAR-3 ovarian 108% | HS 578T breast 106% | NCI/ADR-RES ovarian 102%

COc1ccc2cc(C(=O)N3CCC([C@@H](C)C(=O)NCc4ccc5c(c4)OCO5)CC3)[nH]c2c1
inactive: SR leukemia 62.6% [50 µM] | RPMI-8226 leukemia 47.1% [50 µM] | OVCAR-8 ovarian 16.3% [50 µM] | OVCAR-5 ovarian 73.1% [50 µM] | OVCAR-4 ovarian 53.3% [50 µM] | IGROV1 ovarian 41.6% [50 µM] | HS 578T breast 22.9% [50 µM] | NCI/ADR-RES ovarian 38.3% [50 µM]
active: SK-OV-3 ovarian 1.39% [50 µM] | OVCAR-3 ovarian 8.71% [50 µM]

COC(=O)c1c2c(c(C)[n+]([O-])c1C)C(=O)C(NCc1ccccc1)=CC2=O
inactive: SR leukemia 61.4% | RPMI-8226 leukemia 37.3% | OVCAR-5 ovarian 39.5% | SK-OV-3 ovarian 88.8% | HS 578T breast 68.8%
active: OVCAR-8 ovarian 5.27% | OVCAR-4 ovarian -78.7% | IGROV1 ovarian 8.63% | OVCAR-3 ovarian 0.759% | NCI/ADR-RES ovarian 2.6%

CCCCNC(=O)c1ccc2c(c1)nc(-c1ccccc1)n2C1CCCCC1
inactive: SR leukemia 69.2% | RPMI-8226 leukemia 88.3% | OVCAR-8 ovarian 102% | OVCAR-5 ovarian 102% | OVCAR-4 ovarian 102% | SK-OV-3 ovarian 48.4% | IGROV1 ovarian 109% | OVCAR-3 ovarian 115% | HS 578T breast 110% | NCI/ADR-RES ovarian 98%

C=C1C(=O)O[C@@H]2C3C(=C(C)CC[C@@H]12)CC1O[C@]13C (stereo not given in full)
inactive: SR leukemia 38.4% [6.75 µM] | RPMI-8226 leukemia 43.8% [6.75 µM] | OVCAR-8 ovarian 83.5% [6.75 µM] | OVCAR-5 ovarian 108% [6.75 µM] | OVCAR-4 ovarian 93.4% [6.75 µM] | SK-OV-3 ovarian 118% [6.75 µM] | IGROV1 ovarian 99.4% [6.75 µM] | OVCAR-3 ovarian 75.8% [6.75 µM] | HS 578T breast 90.4% [6.75 µM] | NCI/ADR-RES ovarian 98.1% [6.75 µM]

N[C@@H]1CCC[C@H]1NCCCCN1C(=O)c2cccc3cc([N+](=O)[O-])cc(c23)C1=O
active: SR leukemia 4.54%
inactive: RPMI-8226 leukemia 41.4% | OVCAR-8 ovarian 32.5% | OVCAR-5 ovarian 72.5% | OVCAR-4 ovarian 36.6% | SK-OV-3 ovarian 34% | IGROV1 ovarian 25.6% | OVCAR-3 ovarian 45.6% | HS 578T breast 64.7% | NCI/ADR-RES ovarian 73.4%

O=C1CCCC1[n+]1ccccc1 (stereo not given)
inactive: SR leukemia 127% | RPMI-8226 leukemia 103% | OVCAR-8 ovarian 85.8% | OVCAR-5 ovarian 70.5% | OVCAR-4 ovarian 98% | SK-OV-3 ovarian 80.1% | IGROV1 ovarian 101% | OVCAR-3 ovarian 97.8% | HS 578T breast 114% | NCI/ADR-RES ovarian 103%

CN(C)c1ccc(C(=S)c2ccc(N(C)C)cc2)cc1
inactive: SR leukemia 33.2% | RPMI-8226 leukemia 83.1% | OVCAR-8 ovarian 88.5% | OVCAR-5 ovarian 94.8% | OVCAR-4 ovarian 83% | SK-OV-3 ovarian 82.4% | IGROV1 ovarian 59.3% | OVCAR-3 ovarian 80.7% | HS 578T breast 94.1% | NCI/ADR-RES ovarian 28.7%

Cc1ccc(O)c(NC(=O)c2cccc(Nc3ccnc(C(F)(F)F)c3)c2)c1
inactive: SR leukemia 39.8% | OVCAR-8 ovarian 73.2% | OVCAR-5 ovarian 87.1% | OVCAR-4 ovarian 45.3% | SK-OV-3 ovarian 72.9% | IGROV1 ovarian 79.1% | OVCAR-3 ovarian 93.2% | HS 578T breast 93% | NCI/ADR-RES ovarian 40.2%
active: RPMI-8226 leukemia -1.23%

CN1C(=O)N2CN3CCCN(C3)CN3C(=S)NC1C23 (stereo not given)
inactive: SR leukemia 97.4% | RPMI-8226 leukemia 93.6% | OVCAR-8 ovarian 101% | OVCAR-5 ovarian 109% | OVCAR-4 ovarian 102% | SK-OV-3 ovarian 93.3% | IGROV1 ovarian 104% | OVCAR-3 ovarian 107% | HS 578T breast 101% | NCI/ADR-RES ovarian 109%

CC(O)CNC(Cc1ccccc1)c1ccc2c(c1)OCO2 (stereo not given)
inactive: SR leukemia 101% | RPMI-8226 leukemia 90.3% | OVCAR-8 ovarian 97.1% | OVCAR-5 ovarian 59.6% | OVCAR-4 ovarian 102% | SK-OV-3 ovarian 66.2% | IGROV1 ovarian 101% | OVCAR-3 ovarian 98.7% | HS 578T breast 103% | NCI/ADR-RES ovarian 94.7%
